A word on the inhibition: it is the change of the read-out against control, counted positive when it falls.

The campaign covered roughly 310,000 compounds. About 1,000 (0.32%) were called active. No rule for the calls is given here. Only a sample is shown. Measured potencies and affinities stand elsewhere.

The experiment can be described thus: Inhibition of PhoP regulon, Salmonella typhi GFP reporter cells, confirmation, 4 h (AID 1850).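 Also: 0% = induced wells with vehicle and 100% = uninduced wells.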 The following applies: Salmonella Typhi PhoP-promoter GFP reporter, fluorescence, at 50 µM, stronger effect = higher value.
Consider `O=C(OCCN=C1NS(=O)(=O)c2ccccc21)c1ccco1`, for which the inhibition was 5.3% (inactive).
Consider `O=C(c1cccc(S(=O)(=O)N2CCCC2)c1)N1CCN(c2ccccc2F)CC1`, for which the inhibition is -7.17% (inactive).
With `O=C(CSc1nc2[nH]ncc2c(=O)n1-c1ccc(Cl)c(Cl)c1)NCc1ccccc1Cl`, the inhibition is -3.93% (inactive).
With `C/C(=N\NC(=O)c1cccnc1)c1ccccc1`, the inhibition is -2.72% (inactive).
With `CC(=O)Nc1ccc(S(=O)(=O)NCC2CCC(C(=O)NCCCN3CCCC3=O)CC2)cc1` (stereo unspecified), the inhibition was -3.51% (inactive).
Take `COc1ccc(S(=O)(=O)N2CCc3ccccc32)cc1C(=O)O`: the inhibition is 0.91% (inactive).
As to `O=C(NCc1cccnc1)c1cc(Sc2ccc(F)cc2F)nc2ccccc12`, the inhibition is -9.05% (inactive).
`COc1ccc(CC(=O)NNC(=S)NC(=O)c2cccnc2)cc1`: the inhibition was 9.02% (inactive).
The same measure for `Cc1n[nH]c(C)c1CCNC(=O)C1CCC(=O)N(CCc2cccc(F)c2)C1` (stereo unspecified): -2.89% (inactive).
Then `COC(=O)CC1C(=O)NCCN1C(=S)Nc1ccc(F)cc1` (stereo unspecified), with 4.44% (inactive); and `CCn1cc(C(=O)O)c(=O)c2cnc(N3CCN(C(=S)Nc4ccc(F)cc4)CC3)nc21`, with -5.98% (inactive); and `COC(=O)C(C)NC(=S)N1CC2C[C@@H](C1)Cn1c2cccc1=O` (stereo partly specified), with 3.1% (inactive).
For `COC(=O)C1=C(N)Oc2cc(N(C)C)ccc2C1c1ccccc1OC` (stereo unspecified), the inhibition is -7.55% (inactive).
Take `Cc1ccc(CNC(=O)CSCc2ccccc2F)cc1`: the inhibition is 3.95% (inactive).
As to `Cc1ccccc1N1CC(C(=O)NC2CCCC2)CC1=O` (stereo unspecified), the inhibition is -18.4% (inactive).
Then `CCCNC(=O)COc1coc(CN2CCN(c3cccc(Cl)c3)CC2)cc1=O`, with 9.58% (inactive).
As for `Cc1c(NC(=O)c2nn3c(c2Br)NC(c2ccccc2)CC3C(F)(F)F)c(=O)n(-c2ccccc2)n1C` (stereo unspecified), the inhibition is -3.46% (inactive).
As for `OC1CCCN(Cc2cccc3ccccc23)C1` (stereo unspecified), the inhibition is -1.87% (inactive).
Take `c1cc2ccc3ccc(CN4CCOCC4)c4ccc(c1)c2c34`: the inhibition is -8.34% (inactive).
Then `Cc1nnc(NC(=O)CCSc2ccc(Cl)cc2)s1`, with -3% (inactive); and `COc1ccc2c(c1)CC(N1CCN(C)CC1)c1cc(OC)ccc1S2` (stereo unspecified), with 21.4% (inactive); and `Fc1ccc2c(c1)Sc1ccc(Cl)cc1CC2N1CCN(CCC2OCCO2)CC1` (stereo unspecified), with 12.3% (inactive).
The same measure for `CN1CCN(CCOC2Cc3ccccc3Sc3ccc(Cl)cc32)CC1` (stereo unspecified): -19.4% (inactive); for `COCCCN1CCN(C2Cc3ccccc3Sc3ccc(Cl)cc32)CC1` (stereo unspecified): 1.9% (inactive); for `CC(C)c1ccc2c(c1)C(N1CCN(C)CC1)Cc1cccnc1S2` (stereo unspecified): 15.7% (inactive).
`CSc1ccc2c(c1)C(N1CCN(C)CC1)Cc1ccccc1S2` (stereo unspecified): the inhibition was 12.9% (inactive).

For the origin of these results see PubChem BioAssay AID1850 (Southern Research Specialized Biocontainment Screening …, 2009).
